For seven compounds, Potency and outcome results are on record in PubChem BioAssay (Tox21).

Experiment [1] in a line: qHTS assay to identify small molecule agonists of the sonic hedgehog signaling (Shh) pathway (AID 1259368; calls by dose curve;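 note: NIH/3T3-derived 3T3Gli1-Luc cells carrying a stable Gli1-driven firefly luciferase reporter; series mostly up to about 92 µM; nearly all actives have a fitted effect of over 15% in size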). In a few lines:
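Luminescent signal was taken as a measure of Gli1-controlled luciferase expression in stably transfected NIH/3T3-derived cells that had been treated for 24 hr with compounds delivered in DMSO.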
(In general: qHTS replaces the single test concentration by a dilution series.)

A short description of experiment [2]: qHTS assay to identify small molecule antagonists of the sonic hedgehog signaling (Shh) pathway (AID 1259369; calls by dose curve; note: nearly all actives have a fitted effect of over 45% in size; note: potency is the fitted concentration of half-maximal effect). In short, it runs like this: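 Screening used 3T3Gli1-Luc cells at 2,000 per well, compounds delivered in DMSO, and conditioned medium as agonist stimulus; plates incubated 24hr at 37 C and 5% CO2 before a 30min luciferase step.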
Experiment [3] is described as follows: qHTS assay to identify small molecule agonists of the androgen receptor (AR) signaling pathway in the presence of an antagonist - cell viability counter screen (AID 1259379).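 Note: MDA-kb2 human breast cancer cells carrying an MMTV luciferase reporter; series mostly up to about 92 µM; nearly all actives have a fitted effect of over 25% in size.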 In short, it runs like this:
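In MDA-kb2 cells (human breast carcinoma, MMTV-luciferase), compounds at 15 concentrations plus 3.0uM nilutamide; 16 hr, 37C, 0% CO2; CellTiter-Fluor fluorescence read for viability.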

Experiment [4] is described as follows: qHTS assay to identify small molecule antagonists of the estrogen receptor beta (ER-beta) signaling pathway - cell viability counter screen (AID 1259382).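 Note: HEK293T cells carrying ER-beta-UAS-bla reporter stimulated with estradiol; series mostly up to about 92 µM; nearly all actives have a fitted effect of over 55% in size.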 In a few lines: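 Tox21 10K library tested in qHTS format on ER-beta-bla HEK293T cells stimulated with 1nM E2; 16 hr treatment at 37C. Same-well CellTiter-Glo luminescence served as the cell viability measure.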

Experiment [5] has as its target Estrogen receptor (Homo sapiens) (UniProt P03372). The experiment is described as follows: qHTS assay to identify small molecule agonists of the estrogen receptor alpha (ER-alpha) signaling pathway in the presence of an antagonist (AID 1259383; calls by dose curve; note: top concentration of the series differs between compounds; nearly all actives have a fitted effect of over 15% in size). In short, it runs like this: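 In VM7Luc4E2 cells, 4,000 per well, compounds at 15 concentrations were co-incubated 22hr at 37C with 10.0nM final ICI-182,780. Luminescence from the stably transfected 4×ERE-luciferase reporter was recorded 30min after ONE-Glo addition.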

Experiment [6] is described as follows: qHTS assay to identify small molecule agonists or antagonists of the thyroid stimulating hormone receptor (TSHR) signaling pathway - wild type cell line counter screen (AID 1259384; calls by dose curve). In a few lines: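 Counter screen in untransfected Hek293: compounds (15-point titration, triplicate) plus phosphodiesterase inhibitor Ro20-1724 added after 18 h plating; 30 min RT. Intracellular cAMP via competitive d2/cryptate immunoassay, 1 h incubation.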

Experiment [7] has as its target Thyrotropin receptor (Homo sapiens) (UniProt P16473). The experiment is described as follows: qHTS assay to identify small molecule antagonists of the thyroid stimulating hormone receptor (TSHR) signaling pathway (AID 1259385; calls by dose curve; note: nearly all actives have a fitted effect of over 20% in size). In short, it runs like this: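 Antagonist mode: compound-treated TSHR-expressing HEK293 cells were stimulated with 1.5 ng/mL TSH (final) in presence of Ro20-1724 for 30 min at RT. HTRF cAMP detection after 1 h; each compound tested at 15 concentrations, triplicate.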

The nature of experiment [8]: qHTS assay to identify small molecule agonists of the estrogen receptor alpha (ER-alpha) signaling pathway in the presence of an antagonist - cell viability counter screen (AID 1259386).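 Note: series mostly up to about 92 µM; cells exposed to compounds for 22 h at 37 °C before the viability read; nearly all actives have a fitted effect of over 30% in size.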 In a few lines:
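Fluorescent CellTiter-Fluor viability signal from VM7Luc4E2 cells, with the reagent added during the final hour of a 22hr compound exposure at 37C in the presence of 10.0nM ICI-182,780.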

The target in experiment [9] is Progesterone receptor (Homo sapiens) (UniProt P06401). Put plainly: qHTS assay to identify small molecule agonists of the progesterone receptor (PR) signaling pathway (AID 1346784; calls by dose curve; note: nearly all actives have a fitted effect of over 30% in size). In short, it runs like this:
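PR-UAS-bla HEK 293T cells (beta-lactamase reporter under UAS) in 2% charcoal-stripped FBS, dosed with 23 nL compound after 6 hr, incubated 16hr at 37C. LiveBLAzer B/G FRET substrate added, fluorescence read after 2 hours.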

Experiment [10] shares this target. Put plainly: qHTS assay to identify small molecule antagonists of the progesterone receptor (PR) signaling pathway (AID 1346795; active = well fitted inhibition curve with a large enough effect in the signal ratio in the repeat runs, not every such curve was filed as active; the % refers to the signal ratio; note: potency is the fitted concentration of half-maximal effect). In a few lines:
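PR-UAS-bla HEK293T cells with beta-lactamase reporter under UAS control, in 2% charcoal-stripped FBS, treated with compounds plus 1 nM promegestone (R5020, final) for 16 hr at 37C. Read-out: FRET beta-lactamase substrate fluorescence after 2 hr at room temperature.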

The nature of experiment [11]: qHTS assay to identify small molecule antagonists of the progesterone receptor (PR) signaling pathway - cell viability counter screen (AID 1346798). Note: nearly all actives have a fitted effect of over 50% in size. Note: potency is the fitted concentration of half-maximal effect. In short, it runs like this: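 PR-UAS-bla HEK293T cells, 3,000/well in 2% charcoal-stripped FBS medium, dosed with compounds plus R5020 agonist and incubated 16 h at 37C. Viability then measured in the same wells by CellTiter-Glo luminescence after 30 min at RT.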

Experiment [12] can be described thus: qHTS assay to identify small molecule agonists of the progesterone receptor (PR) signaling pathway - cell viability counter screen (AID 1346799; calls by dose curve; note: nearly all actives have a fitted effect of over 45% in size). In a few lines: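 Counter screen in the PR-UAS-bla HEK293T wells (2% charcoal-stripped FBS, 16 h compound exposure at 37 C) after the bla read. CellTiter-Glo added, 30 min at room temperature, luminescence read as cell viability.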

Experiment [13] in a line: qHTS assay to identify small molecule antagonists of the TGF-beta/Smad signaling pathway - cell viability counter screen (AID 1346824). Note: nearly all actives have a fitted effect of over 50% in size. In short, it runs like this:
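Cytotoxicity counter-screen run in the same wells as the beta-lactamase Smad reporter read: CellTiter-Glo luminescence after 30 min at room temperature. HEK 293T SBE-bla cells had 5 hr compound exposure at 37 C with TGF-beta1 (0.25 ng/mL stock).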

The nature of experiment [14]: qHTS assay to identify small molecule agonists of the TGF-beta/Smad signaling pathway - cell viability counter screen (AID 1346829). Note: top concentration of the series differs between compounds; nearly all actives have a fitted effect of over 45% in size. In short, it runs like this: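 Luminescence from CellTiter-Glo, read after a 30 min room-temperature incubation, gives cell viability of SBE-bla HEK 293T cells treated 5 hr with compounds at 37 C.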
Experiment [15] can be described thus: qHTS assay to identify small molecule agonists of the TGF-beta/Smad signaling pathway (AID 1346859; active = well fitted activation curve with a large enough effect in the signal ratio in the repeat runs, not every such curve was filed as active; the % refers to the signal ratio; note: series mostly up to about 77 µM). In short, it runs like this: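 SBE-bla HEK293T cells plated overnight, then compound exposure for 5 h at 37 C. Beta-lactamase reporter read with LiveBLAzer B/G FRET substrate after 2 h at room temperature, fluorescence at 405 nm excitation, 460/530 nm emission.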

The target of experiment [16] is Thyrotropin-releasing hormone receptor (Homo sapiens) (UniProt P34981). Put plainly: qHTS assay to identify small molecule antagonists of the thyrotropin-releasing hormone receptor (TRHR) signaling pathway (AID 1346877; active = well fitted inhibition curve with a large enough effect in the repeat runs, not every such curve was filed as active; note: series mostly up to about 51 µM). In a few lines: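 In this cell-based calcium flux format, HEK293 cells expressing TRHR received test compound for 5 min before the agonist TRH (1 nM final). Dye loading lasted 2 h at 37 °C.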
Thyrotropin-releasing hormone receptor (Homo sapiens), sequence (P34981 whole entry, looked up): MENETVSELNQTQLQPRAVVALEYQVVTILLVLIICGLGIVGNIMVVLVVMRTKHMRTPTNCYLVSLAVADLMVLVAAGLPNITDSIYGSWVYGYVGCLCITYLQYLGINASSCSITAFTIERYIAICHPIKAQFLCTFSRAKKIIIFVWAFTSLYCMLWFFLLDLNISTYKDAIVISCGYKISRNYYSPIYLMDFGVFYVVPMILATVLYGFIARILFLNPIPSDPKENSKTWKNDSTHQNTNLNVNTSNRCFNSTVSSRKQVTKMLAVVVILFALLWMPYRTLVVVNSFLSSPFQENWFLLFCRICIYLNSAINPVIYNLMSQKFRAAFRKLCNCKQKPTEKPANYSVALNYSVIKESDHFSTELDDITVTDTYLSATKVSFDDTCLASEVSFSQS

Experiment [17] can be described thus: qHTS assay to identify small molecule agonists of the estrogen receptor beta (ER-beta) signaling pathway - cell viability counter screen (AID 1259380). Note: nearly all actives have a fitted effect of over 30% in size. Note: potency is the fitted concentration of half-maximal effect. In short, it runs like this: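 Viability of ER-beta-UAS-bla HEK293T cells was determined by CellTiter-Glo luminescence following 16 hr treatment with test compounds at 37C.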
In experiment [18] the target is Androgen receptor (Homo sapiens) (UniProt P10275). Put plainly: qHTS assay to identify small molecule agonists of the androgen receptor (AR) signaling pathway in the presence of an antagonist (AID 1259381; calls by dose curve; note: nearly all actives have a fitted effect of over 15% in size). In a few lines:
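Here, 15-concentration compound series were pin-transferred onto MDA-kb2 MMTV-luciferase cells already dosed with nilutamide (3.0uM final). After 16hr at 37C, ONE-Glo was added and luminescence read 30min later at room temperature.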

The target in experiment [19] is Estrogen receptor beta (Homo sapiens) (UniProt Q92731). The experiment is described as follows: qHTS assay to identify small molecule agonists of the estrogen receptor beta (ER-beta) signaling pathway (AID 1259377; active = well fitted activation curve with a large enough effect in the signal ratio in the repeat runs, not every such curve was filed as active; the % refers to the signal ratio). In short, it runs like this: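 ER-beta-UAS-bla HEK293T cells in medium with 2% charcoal-stripped FBS were exposed to compounds for 16 h at 37C. Beta-lactamase reporter activity was read as fluorescence after 2 h with LiveBLAzer B/G FRET substrate at room temperature.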
Estrogen receptor beta (Homo sapiens), sequence (Q92731 whole entry, looked up): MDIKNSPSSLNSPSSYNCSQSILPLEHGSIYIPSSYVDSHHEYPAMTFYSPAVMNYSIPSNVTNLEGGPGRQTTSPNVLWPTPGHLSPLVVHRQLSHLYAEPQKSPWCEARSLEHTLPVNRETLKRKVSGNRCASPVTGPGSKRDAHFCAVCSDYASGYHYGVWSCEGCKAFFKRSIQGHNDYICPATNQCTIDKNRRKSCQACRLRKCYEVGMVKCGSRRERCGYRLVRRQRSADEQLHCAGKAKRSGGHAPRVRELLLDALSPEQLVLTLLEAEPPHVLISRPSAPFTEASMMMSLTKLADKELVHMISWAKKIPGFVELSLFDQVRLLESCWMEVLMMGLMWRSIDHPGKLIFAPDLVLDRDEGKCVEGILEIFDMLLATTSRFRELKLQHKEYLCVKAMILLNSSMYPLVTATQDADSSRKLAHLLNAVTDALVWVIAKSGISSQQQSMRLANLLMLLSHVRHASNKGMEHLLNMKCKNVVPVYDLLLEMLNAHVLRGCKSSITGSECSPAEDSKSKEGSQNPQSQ

Experiment [20] shares this target. The experiment is described as follows: qHTS assay to identify small molecule antagonists of the estrogen receptor beta (ER-beta) signaling pathway (AID 1259378; active = well fitted inhibition curve with a large enough effect in the signal ratio in the repeat runs, not every such curve was filed as active; the % refers to the signal ratio). In a few lines: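 Antagonist mode: compounds added to beta-lactamase reporter HEK293T ER-beta-UAS cells stimulated with E2 (1nM final), 16 hr at 37C. LiveBLAzer B/G FRET substrate, 2 hours room temperature, fluorescence read-out.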

Records with an inconclusive call do not appear. The source made the active and inactive calls. Unless noted, calls come from the whole dose curve; as a rule, active = well fitted curve in the direction sought with a large enough effect in the repeat runs; inconclusive = weak or mixed curves; inactive = no such curve, though single readings can be large; an effect the other way counts as inactive or inconclusive.

Progesterone receptor (Homo sapiens), sequence (P06401 whole entry, looked up): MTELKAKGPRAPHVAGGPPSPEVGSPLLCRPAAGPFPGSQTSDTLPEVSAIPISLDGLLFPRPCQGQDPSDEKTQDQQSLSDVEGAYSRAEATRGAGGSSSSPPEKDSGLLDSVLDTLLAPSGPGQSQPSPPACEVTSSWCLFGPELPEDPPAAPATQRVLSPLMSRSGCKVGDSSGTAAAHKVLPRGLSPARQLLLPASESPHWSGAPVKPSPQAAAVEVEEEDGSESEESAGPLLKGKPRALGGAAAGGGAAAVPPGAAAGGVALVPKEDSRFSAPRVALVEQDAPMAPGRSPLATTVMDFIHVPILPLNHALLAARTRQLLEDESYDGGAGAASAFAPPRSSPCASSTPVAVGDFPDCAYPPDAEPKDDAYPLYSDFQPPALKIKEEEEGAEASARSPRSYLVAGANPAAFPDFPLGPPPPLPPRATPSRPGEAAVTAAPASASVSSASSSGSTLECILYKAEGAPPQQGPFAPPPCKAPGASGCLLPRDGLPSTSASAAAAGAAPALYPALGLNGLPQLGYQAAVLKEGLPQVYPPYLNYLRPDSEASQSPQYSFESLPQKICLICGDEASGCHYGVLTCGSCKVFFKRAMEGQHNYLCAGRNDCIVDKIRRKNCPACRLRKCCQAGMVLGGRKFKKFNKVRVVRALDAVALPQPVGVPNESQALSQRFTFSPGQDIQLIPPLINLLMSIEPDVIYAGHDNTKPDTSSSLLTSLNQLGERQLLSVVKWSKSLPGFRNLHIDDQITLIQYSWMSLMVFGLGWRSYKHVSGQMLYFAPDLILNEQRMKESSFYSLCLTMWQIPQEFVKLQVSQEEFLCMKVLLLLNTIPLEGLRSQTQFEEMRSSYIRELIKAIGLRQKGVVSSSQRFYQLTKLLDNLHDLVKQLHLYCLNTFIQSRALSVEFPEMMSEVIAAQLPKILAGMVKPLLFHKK
Thyrotropin receptor (Homo sapiens), sequence (P16473 whole entry, looked up): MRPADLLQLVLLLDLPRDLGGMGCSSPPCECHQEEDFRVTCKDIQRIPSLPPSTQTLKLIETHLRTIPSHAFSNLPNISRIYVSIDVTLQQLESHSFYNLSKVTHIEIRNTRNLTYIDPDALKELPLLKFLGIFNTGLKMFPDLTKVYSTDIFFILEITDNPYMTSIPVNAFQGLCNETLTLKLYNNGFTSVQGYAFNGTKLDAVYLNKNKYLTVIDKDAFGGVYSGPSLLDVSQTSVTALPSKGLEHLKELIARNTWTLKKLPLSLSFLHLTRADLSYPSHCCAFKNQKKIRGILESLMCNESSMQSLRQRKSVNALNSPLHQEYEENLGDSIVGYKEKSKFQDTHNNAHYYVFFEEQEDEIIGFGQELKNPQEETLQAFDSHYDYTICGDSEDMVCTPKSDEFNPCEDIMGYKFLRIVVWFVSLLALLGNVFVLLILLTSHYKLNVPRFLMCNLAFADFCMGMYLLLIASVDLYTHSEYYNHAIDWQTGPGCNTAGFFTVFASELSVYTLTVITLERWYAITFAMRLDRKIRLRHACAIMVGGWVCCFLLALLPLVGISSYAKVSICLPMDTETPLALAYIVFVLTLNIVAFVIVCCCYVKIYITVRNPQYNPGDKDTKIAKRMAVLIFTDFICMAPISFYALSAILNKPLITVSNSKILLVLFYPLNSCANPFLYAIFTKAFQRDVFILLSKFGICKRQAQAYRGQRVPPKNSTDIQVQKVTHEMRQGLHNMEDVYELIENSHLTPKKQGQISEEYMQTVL
Estrogen receptor (Homo sapiens), sequence (P03372 whole entry, looked up): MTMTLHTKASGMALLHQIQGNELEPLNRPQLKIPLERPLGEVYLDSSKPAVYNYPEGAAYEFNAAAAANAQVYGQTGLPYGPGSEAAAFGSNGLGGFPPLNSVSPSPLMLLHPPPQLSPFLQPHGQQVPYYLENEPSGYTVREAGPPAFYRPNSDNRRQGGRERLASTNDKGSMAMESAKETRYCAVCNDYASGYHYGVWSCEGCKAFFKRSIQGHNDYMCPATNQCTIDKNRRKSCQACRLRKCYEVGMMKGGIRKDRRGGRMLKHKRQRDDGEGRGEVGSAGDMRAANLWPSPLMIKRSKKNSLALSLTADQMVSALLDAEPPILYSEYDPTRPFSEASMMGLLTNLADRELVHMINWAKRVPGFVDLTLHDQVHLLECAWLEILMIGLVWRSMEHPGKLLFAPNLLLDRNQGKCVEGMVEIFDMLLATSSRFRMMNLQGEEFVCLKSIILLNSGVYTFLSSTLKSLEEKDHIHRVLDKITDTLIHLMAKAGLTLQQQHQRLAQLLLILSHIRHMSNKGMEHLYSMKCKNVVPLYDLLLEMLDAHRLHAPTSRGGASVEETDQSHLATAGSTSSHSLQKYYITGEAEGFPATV
Androgen receptor (Homo sapiens), sequence (P10275 whole entry, looked up): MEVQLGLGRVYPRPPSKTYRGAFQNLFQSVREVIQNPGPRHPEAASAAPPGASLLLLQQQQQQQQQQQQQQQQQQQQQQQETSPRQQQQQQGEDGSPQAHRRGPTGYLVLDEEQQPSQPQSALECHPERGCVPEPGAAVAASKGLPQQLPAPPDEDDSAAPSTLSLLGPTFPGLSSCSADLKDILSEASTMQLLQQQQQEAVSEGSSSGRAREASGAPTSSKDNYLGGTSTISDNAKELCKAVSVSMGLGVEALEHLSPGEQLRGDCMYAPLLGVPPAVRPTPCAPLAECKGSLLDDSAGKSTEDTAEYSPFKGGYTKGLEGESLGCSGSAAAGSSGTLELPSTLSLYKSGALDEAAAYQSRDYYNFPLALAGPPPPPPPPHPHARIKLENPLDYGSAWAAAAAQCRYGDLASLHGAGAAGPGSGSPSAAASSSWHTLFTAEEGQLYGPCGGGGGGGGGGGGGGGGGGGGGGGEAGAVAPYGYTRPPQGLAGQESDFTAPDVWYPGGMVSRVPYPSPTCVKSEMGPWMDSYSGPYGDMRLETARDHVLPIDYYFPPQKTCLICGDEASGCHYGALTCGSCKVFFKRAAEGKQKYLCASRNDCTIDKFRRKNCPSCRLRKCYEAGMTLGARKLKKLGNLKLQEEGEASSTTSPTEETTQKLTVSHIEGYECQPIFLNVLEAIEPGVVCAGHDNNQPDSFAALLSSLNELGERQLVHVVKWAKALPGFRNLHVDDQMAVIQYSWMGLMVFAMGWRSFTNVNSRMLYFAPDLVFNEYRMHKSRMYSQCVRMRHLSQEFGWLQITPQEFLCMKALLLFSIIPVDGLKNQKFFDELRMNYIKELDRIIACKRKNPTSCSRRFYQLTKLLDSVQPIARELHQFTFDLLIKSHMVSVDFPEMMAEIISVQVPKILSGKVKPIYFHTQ

For the compound `CCOC(=O)OCC`, the Potency entry in [1], in [2], in [3], in [4], in experiment [5] and in experiment [7] was “inactive” throughout. Also, the Potency result in experiment [8], in [9], in [10], in experiment [11] and in experiment [12] was “inactive” throughout. In addition, the result in experiment [6], in experiment [13], in experiment [14], in [15] and in [16] was inactive.
As to `C[C@@H]1C[C@H]2[C@@H]3CCC4=CC(=O)C=C[C@]4(C)[C@@]3(F)[C@@H](O)C[C@]2(C)[C@@]1(O)C(=O)CO`, the Potency result in experiment [1], in experiment [3], in experiment [17], in experiment [4] and in [8] was “inactive” in each case. The Potency in [2] was 0.492 µM (active). Besides, the outcome in experiment [13], in [14] and in experiment [15] was inactive.
As for `CCOC(=O)c1ccccc1C`, the Potency entry in experiment [1], in [2], in experiment [3], in experiment [4], in experiment [5] and in [7] was “inactive” throughout. The Potency entry in experiment [8] and in [9] was “inactive” each time. In addition, the compound was classed as inactive in [6], in experiment [14], in [15] and in experiment [16]. For the same compound, the Potency in [11] is 15.4 µM (active).
In the case of `CO/N=C1\CN(c2nc3c(cc2F)c(=O)c(C(=O)O)cn3C2CC2)CC1CN` (centres undefined), the Potency result in experiment [1], in [2], in experiment [3], in [4], in experiment [5] and in experiment [7] was “inactive” each time. For the same compound, the Potency entry in [11] and in experiment [12] was “inactive” throughout. The compound was called inactive in [6], in experiment [14] and in [15].
Take `O=C(O)Cc1ccc(-c2ccccc2)cc1`: the Potency entry in [1], in experiment [2], in experiment [3], in experiment [18], in experiment [4] and in [5] was “inactive” throughout. Further, the Potency result in [7], in experiment [8], in experiment [9], in experiment [10], in experiment [11] and in experiment [12] was “inactive” throughout. The compound was called inactive in [6], in experiment [13], in experiment [14], in [15] and in [16].
Turning to `Nc1nccs1`, the Potency entry in [1], in [19], in [20], in [3], in experiment [17] and in [4] was “inactive” in each case. Besides, the Potency result in experiment [8], in experiment [9], in [10], in [11] and in [12] was “inactive” each time. For the same compound, the call in experiment [14], in [15] and in experiment [16] was inactive.
Turning to `Fc1ccccc1[C@@H](F)COC1CCC(Nc2ncnc3[nH]ncc23)CC1` (some centres undefined), the Potency entry in [1] and in experiment [18] was “inactive” in each case. Besides, the Potency in experiment [2] was 12.2 µM (active); in [17] it was 68.6 µM (active); in experiment [10] it was 27.3 µM (active). Also, the call in experiment [6], in experiment [13], in experiment [14] and in experiment [16] was inactive.
